Experimental data published in publication PMC11062922 (Nature Chemical Biology, 2023).
Read-outs that look alike come from different tables or passages of the source.

Tests used:
Parameters in all cases: species or system human, MV4-11 + K-562 + COLO205 + SK-N-BE2 + OVCAR-8
[1] = test system: ACVR1B; settings: read-out: apparent Kd, compound concentrations: 100 nM and 1000 nM (sheet 'Samples'), n = 1
[2] = test system: CSNK1D; settings: read-out: apparent Kd, compound concentrations: 100 nM and 1000 nM (sheet 'Samples'), n = 1
[3] = test system: MAPK14; settings: read-out: apparent Kd, compound concentrations: 100 nM and 1000 nM (sheet 'Samples'), n = 1
[4] = test system: TGFBR1; settings: read-out: apparent Kd, compound concentrations: 100 nM and 1000 nM (sheet 'Samples'), n = 1
[5] = test system: ACVR2B; settings: read-out: apparent Kd, compound concentrations: 100 nM and 1000 nM (sheet 'Samples'), n = 1
[6] = test system: CSNK1A1; settings: read-out: apparent Kd; compound concentrations: 100 nM and 1000 nM (sheet 'Samples'), CATDS: 3.7842664233860401E-2; n = 1
[7] = test system: CSNK1E; settings: read-out: apparent Kd, compound concentrations: 100 nM and 1000 nM (sheet 'Samples'), n = 1
[8] = test system: DDR1; settings: read-out: apparent Kd; compound concentrations: 100 nM and 1000 nM (sheet 'Samples'), CATDS: 5.25374061654219E-2; n = 1
[9] = test system: DDR2; settings: read-out: apparent Kd; compound concentrations: 100 nM and 1000 nM (sheet 'Samples'), CATDS: 4.2392371826783903E-2; n = 1
[10] = test system: GAK; settings: read-out: apparent Kd; compound concentrations: 100 nM and 1000 nM (sheet 'Samples'), CATDS: 0.17328918321310699; n = 1
[11] = test system: MAPK10; settings: read-out: apparent Kd; compound concentrations: 100 nM and 1000 nM (sheet 'Samples'), CATDS: 0.12973795747386199; n = 1
[12] = test system: MAPK8; settings: read-out: apparent Kd; compound concentrations: 100 nM and 1000 nM (sheet 'Samples'), CATDS: 3.7066716076187299E-2; n = 1
[13] = test system: MAPK9; settings: read-out: apparent Kd; compound concentrations: 100 nM and 1000 nM (sheet 'Samples'), CATDS: 0.1157117766231; n = 1
[14] = test system: MAPKAPK2; settings: read-out: apparent Kd, compound concentrations: 100 nM and 1000 nM (sheet 'Samples'), n = 1
[15] = test system: PKN3; settings: read-out: apparent Kd, compound concentrations: 100 nM and 1000 nM (sheet 'Samples'), n = 1
[16] = test system: PRKD2; settings: read-out: apparent Kd; compound concentrations: 100 nM and 1000 nM (sheet 'Samples'), CATDS: 5.3704736783425001E-2; n = 1
[17] = test system: PRKD3; settings: read-out: apparent Kd; compound concentrations: 100 nM and 1000 nM (sheet 'Samples'), CATDS: 4.4266829697393303E-2; n = 1
[18] = test system: RIPK2; settings: read-out: apparent Kd, compound concentrations: 100 nM and 1000 nM (sheet 'Samples'), n = 1
[19] = test system: BUB1; settings: read-out: apparent Kd; compound concentrations: 100 nM and 1000 nM (sheet 'Samples'), CATDS: 2.9368799543599802E-2; n = 1
[20] = test system: CIT; settings: read-out: apparent Kd; compound concentrations: 100 nM and 1000 nM (sheet 'Samples'), CATDS: 3.19087660473499E-2; n = 1
[21] = test system: EPHA1; settings: read-out: apparent Kd; compound concentrations: 100 nM and 1000 nM (sheet 'Samples'), CATDS: 4.4029751359189198E-2; n = 1
[22] = test system: FLT3; settings: read-out: apparent Kd; compound concentrations: 100 nM and 1000 nM (sheet 'Samples'), CATDS: 4.1263088221053297E-2; n = 1
[23] = test system: FRK; settings: read-out: apparent Kd; compound concentrations: 100 nM and 1000 nM (sheet 'Samples'), CATDS: 4.1342549308714401E-2; n = 1
[24] = test system: FYN; settings: read-out: apparent Kd; compound concentrations: 100 nM and 1000 nM (sheet 'Samples'), CATDS: 3.5075113560986498E-2; n = 1
[25] = test system: NLK; settings: read-out: apparent Kd; compound concentrations: 100 nM and 1000 nM (sheet 'Samples'), CATDS: 0.113621067973222; n = 1
[26] = test system: PTK6; settings: read-out: apparent Kd; compound concentrations: 100 nM and 1000 nM (sheet 'Samples'), CATDS: 4.3994171841747899E-2; n = 1
[27] = test system: RET; settings: read-out: apparent Kd; compound concentrations: 100 nM and 1000 nM (sheet 'Samples'), CATDS: 0.126907733860845; n = 1
[28] = test system: RIPK3; settings: read-out: apparent Kd; compound concentrations: 100 nM and 1000 nM (sheet 'Samples'), CATDS: 3.6654773493518103E-2; n = 1
[29] = test system: SIK3; settings: read-out: apparent Kd; compound concentrations: 100 nM and 1000 nM (sheet 'Samples'), CATDS: 2.9281323909689301E-2; n = 1
[30] = test system: SLK; settings: read-out: apparent Kd; compound concentrations: 100 nM and 1000 nM (sheet 'Samples'), CATDS: 3.3087406541094599E-2; n = 1
[31] = test system: TESK2; settings: read-out: apparent Kd; compound concentrations: 100 nM and 1000 nM (sheet 'Samples'), CATDS: 3.8437234907131197E-2; n = 1
[32] = test system: TGFBR2; settings: read-out: apparent Kd; compound concentrations: 100 nM and 1000 nM (sheet 'Samples'), CATDS: 8.5809969501024E-2; n = 1
[33] = test system: ACVR1; settings: read-out: apparent Kd; compound concentrations: 100 nM and 1000 nM (sheet 'Samples'), CATDS: 0.77187058261615105; n = 1
[34] = test system: ADRBK1; settings: read-out: apparent Kd; compound concentrations: 100 nM and 1000 nM (sheet 'Samples'), CATDS: 7.2370560484510002E-2; n = 1
[35] = test system: BMPR1A; settings: read-out: apparent Kd; compound concentrations: 100 nM and 1000 nM (sheet 'Samples'), CATDS: 0.17247820312197201; n = 1
[36] = test system: BMPR1B; settings: read-out: apparent Kd; compound concentrations: 100 nM and 1000 nM (sheet 'Samples'), CATDS: 0.14495542747652801; n = 1
[37] = test system: ZAK; settings: read-out: apparent Kd; compound concentrations: 100 nM and 1000 nM (sheet 'Samples'), CATDS: 6.5320579429353404E-2; n = 1

`Nc1nccc(-c2c(-c3ccc(F)cc3)nn3cc(C(F)(F)F)ccc23)n1` [GW568326X] was tested, and the potency estimated from few doses ([1]; CATDS: 0.37925228743827699) was 0.526 µM, the potency estimated from few doses ([2]; CATDS: 0.232202944333886) was 1.31 µM and the potency estimated from few doses ([3]; CATDS: 0.251383978494441) was 1.1 µM. The potency estimated from few doses ([4]; CATDS: 0.196901676551059) was 2 µM.

With `Cc1ccc2c(-c3ccnc(Nc4ccccc4)n3)c(-c3ccc(F)cc3)nn2n1` [GW833373X] the potency estimated from few doses ([1]; CATDS: 8.2410499697195994E-2) was 0.193 µM, the potency estimated from few doses ([5]; CATDS: 4.1971231951758399E-2) was 1.09 µM and the potency estimated from few doses [6] was 1.64 µM. The potency estimated from few doses ([2]; CATDS: 5.8055493904437101E-2) was 0.418 µM, the potency estimated from few doses ([7]; CATDS: 4.09740757969334E-2) was 1.19 µM and the potency estimated from few doses [8] was 0.543 µM. It also gave a potency estimated from few doses [9] of 1.05 µM, a potency estimated from few doses [10] of 0.0565 µM and a potency estimated from few doses [11] of 0.0871 µM. The potency estimated from few doses ([3]; CATDS: 0.11490787983313) was 0.106 µM, the potency estimated from few doses [12] was 1.8 µM and the potency estimated from few doses [13] was 0.105 µM. It also gave a potency estimated from few doses ([14]; CATDS: 0.100968971541066) of 0.132 µM, a potency estimated from few doses ([15]; CATDS: 3.6917744645490899E-2) of 1.84 µM and a potency estimated from few doses [16] of 0.511 µM. The potency estimated from few doses [17] was 0.906 µM, the potency estimated from few doses ([18]; CATDS: 5.33565185229085E-2) was 0.52 µM and the potency estimated from few doses ([4]; CATDS: 4.4217762618850402E-2) was 0.909 µM.

`Nc1ncnc2c1ncn2-c1cccc(F)c1` [SKF-97560] was tested, and the potency estimated from few doses ([1]; CATDS: 5.4958812802740099E-2) was 0.352 µM, the potency estimated from few doses ([5]; CATDS: 3.61499985403008E-2) was 0.987 µM and the potency estimated from few doses [19] was 2.06 µM. For the same compound, the potency estimated from few doses [20] was 1.49 µM, the potency estimated from few doses ([2]; CATDS: 4.1820376814662601E-2) was 0.661 µM and the potency estimated from few doses ([7]; CATDS: 3.1298508243452101E-2) was 1.6 µM. It also gave a potency estimated from few doses [21] of 0.581 µM, a potency estimated from few doses [22] of 0.684 µM and a potency estimated from few doses [23] of 0.681 µM. It also gave a potency estimated from few doses [24] of 1.08 µM, a potency estimated from few doses ([3]; CATDS: 3.4547137011971901E-2) of 1.14 µM and a potency estimated from few doses ([14]; CATDS: 3.21088228610018E-2) of 1.45 µM. The potency estimated from few doses [25] was 0.0949 µM, the potency estimated from few doses ([15]; CATDS: 8.07286972312308E-2) was 0.168 µM and the potency estimated from few doses [26] was 0.582 µM. For the same compound, the potency estimated from few doses [27] was 0.08 µM, the potency estimated from few doses ([18]; CATDS: 0.22838556729877599) was 0.0349 µM and the potency estimated from few doses [28] was 0.948 µM. For the same compound, the potency estimated from few doses [29] was 2.09 µM, the potency estimated from few doses [30] was 1.31 µM and the potency estimated from few doses [31] was 0.828 µM. It also gave a potency estimated from few doses ([4]; CATDS: 6.0050656716600502E-2) of 0.293 µM and a potency estimated from few doses [32] of 0.151 µM.

Compound `COc1cc(-c2cncc(-c3cnn(C4CCNCC4)c3)c2)cc(OC)c1OC` [K05908] has a potency estimated from few doses ([1]; CATDS: 0.127263158539664) of 0.0931 µM, a potency estimated from few doses [33] of 0.00197 µM and a potency estimated from few doses ([5]; CATDS: 7.0258773018851195E-2) of 1.36 µM. For the same compound, the potency estimated from few doses [34] was 1.11 µM, the potency estimated from few doses [35] was 0.0423 µM and the potency estimated from few doses [36] was 0.065 µM. It also gave a potency estimated from few doses ([18]; CATDS: 0.16221198549174301) of 0.049 µM, a potency estimated from few doses ([4]; CATDS: 0.103891234408396) of 0.181 µM and a potency estimated from few doses [37] of 2.41 µM.
